Source: PubChem BioAssay (NCATS)
Results filed as inconclusive are left out. Where a call stands in place of a potency, no number is given. Activity calls are given as the source filed them. Calls follow the shape of the dose curve; as a rule, active = well fitted curve in the direction sought with a large enough effect; inconclusive = small, poorly fitted or top-dose-only effect, or another doubt; inactive = no such curve, though single readings can be large; an effect the other way counts as inactive or inconclusive.

target: Aldehyde dehydrogenase, mitochondrial (Homo sapiens) (UniProt P05091); assay: qHTS for Inhibitors of the Aldehyde Dehydrogenase Family (ALDH2) Primary screen (AID 2061308); conditions: ALDH2 enzyme inhibition qHTS, 1536-well; series mostly up to 56 µM; also: nearly all actives have a fitted effect of over 55% in size

| SMILES | Potency |
| --- | --- |
| O=C(O)c1ccc(-n2cccc2/C=C2\SC(=O)N(Cc3ccc(Br)cc3)C2=O)cc1 | inactive |
| N[C@@H](Cc1ccc(OS(=O)(=O)c2cccnc2)cc1)C(=O)N1CCN(c2ccccc2)CC1 | inactive |
| COc1ccc(C2Nc3ccccc3C(=O)N2CCc2ccccc2)cc1COc1ccc(NC(C)=O)cc1 (configuration not stated) | inactive |
| C/C=C/C=C/C(O)=C1/C(=O)[C@]2(C)C3/C(=C(O)/C=C/C=C/C)C(=O)C4(C)C1[C@]1(C)O[C@@]4(O)[C@@]3(C)O[C@@]12O | inactive |
| N#Cc1ccc(CNc2nc(-c3ccccc3C(F)(F)F)nc3ccccc23)cc1 | inactive |
| Cc1cc(NC(=O)c2ccc(NC(=O)Cc3ccc(Cl)c(Cl)c3)cc2)no1 | inactive |
| COc1ccc(C2Nc3ccccc3C(=O)N2Cc2ccccc2)cc1COc1ccc(NC(C)=O)cc1 (configuration not stated) | inactive |
| COC(=O)c1ccc(O)c2ncc(-c3ccc(C(=O)N4CCNCC4)cc3)cc12 | inactive |
| O=C(O)c1ccc(S(=O)(=O)N[C@H](Cc2ccc(O)cc2)C(=O)O)cc1 | inactive |
| N#Cc1nc(Nc2cccc(Cl)c2)nc(NC2CCCC2)n1 | inactive |
| COc1cc(/C=C2\C(=O)Nc3ccccc32)ccc1O | inactive |
| Cc1ccc2nc3sc(C(=O)Nc4ccncc4)cc3cc2c1 | inactive |
| CCCCN(C)C(=O)Cn1nc(-c2ccc(Cl)cc2)ccc1=O | inactive |
| NC(=O)C1CCN(c2nc(-c3ccccc3N)cs2)CC1 | inactive |
| CN(Cc1ccco1)c1ncnc2ccc(-c3ccoc3)cc12 | inactive |
| COc1cccc(CNc2ccc(S(=O)(=O)Nc3ccc(C)nc3)cc2)c1O | inactive |
| O=C(OCC#CCSc1nnc(-c2cccc3ccccc23)o1)c1ccc(Br)cc1 | inactive |
| O=C(O)c1ccc(-n2cccc2/C=C2\SC(=O)N(Cc3ccc(F)cc3)C2=O)cc1 | inactive |
| NC(=O)C1CCN(c2nc(-c3ccccc3[N+](=O)[O-])cs2)CC1 | inactive |
| CC(C)Oc1cccc(-c2cnc(N3CCC(C(N)=O)CC3)s2)c1 | inactive |

| SMILES | Potency |
| --- | --- |
| CC(C)(C)OC(=O)NCCOCCOCCOCCn1ncc2c1CCCC2NC(=O)c1ccccn1 (configuration not stated) | inactive |
| CNc1sc(-c2cccc3ccccc23)nc1C(=O)OC | inactive |
| Fc1cnc(-c2ccccc2C(F)F)nc1NCC1CCN(c2cnccn2)CC1 | inactive |
| Cc1ccc(-n2c(C)cc(-c3nnc4n3CCCCC4)c2C)cc1 | inactive |
| CC(=O)c1cccc(-c2csc(N3CCC(C(N)=O)CC3)n2)c1 | inactive |
| COc1ccc(OCc2cc(C3Nc4ccccc4C(=O)N3Cc3ccccc3)ccc2OC)cc1 (configuration not stated) | inactive |
| COc1ccc(NC(=O)CN(C)C(=O)c2cc3c(s2)CCC3)cc1 | inactive |
| COc1ccc(C2Nc3ccccc3C(=O)N2Cc2ccccc2OC)cc1COc1ccc(NC(C)=O)cc1 (configuration not stated) | inactive |
| COc1cccc(CN2C(=O)c3ccccc3NC2c2ccc(OC)c(COc3ccc(NC(C)=O)cc3)c2)c1 (configuration not stated) | inactive |
| NCC(=O)Nc1cncc(-c2nn3c(=O)cc(N4CCNCC4)nc3s2)c1 | inactive |
| O=C(O)c1ccc(O)c2ncc(-c3ccc(C(=O)N4CCNCC4)cc3)cc12 | inactive |
| N#Cc1nc(Nc2ccc(F)cc2)nc(NC2CCCC2)n1 | inactive |
| CC(=O)C1CCN(c2ncc(-c3cccc(N(C)C)c3)s2)CC1 | inactive |
| COc1ccc(C2Nc3ccccc3C(=O)N2Cc2ccccn2)cc1COc1ccc(NC(C)=O)cc1 (configuration not stated) | inactive |
| O=C([C@H](Cc1ccc(O[S+](=O)([O-])c2cccnc2)cc1)N[S+](=O)([O-])c1cccc2cnccc12)N1CCN(c2ccccc2)CC1 | inactive |
| OCc1ccc(-c2ccc3ncnc(NCCc4cnc[nH]4)c3c2)o1 | inactive |
| CC(=O)N1CCc2cc(-c3nc(NC(=O)Cc4ccc5c(c4)OCO5)sc3C)ccc21 | inactive |
| COc1ccc(C2Nc3ccccc3C(=O)N2C2CCCC2)cc1COc1ccc(NC(C)=O)cc1 (configuration not stated) | inactive |
| CN(CC(=O)O)c1ncnc2ccc(-c3ccc4c(c3)OCO4)cc12 | inactive |

target: Retinaldehyde dehydrogenase 3 (Homo sapiens) (UniProt P47895); assay: qHTS for Inhibitors of the Aldehyde Dehydrogenase Family (ALDH1A3) Primary screen (AID 2061315); conditions: ALDH inhibition qHTS; series mostly up to 56 µM

| SMILES | Potency |
| --- | --- |
| O=C(O)c1ccc(-n2cccc2/C=C2\SC(=O)N(Cc3ccc(Br)cc3)C2=O)cc1 | inactive |
| N[C@@H](Cc1ccc(OS(=O)(=O)c2cccnc2)cc1)C(=O)N1CCN(c2ccccc2)CC1 | inactive |
| COc1ccc(C2Nc3ccccc3C(=O)N2CCc2ccccc2)cc1COc1ccc(NC(C)=O)cc1 (configuration not stated) | inactive |
| C/C=C/C=C/C(O)=C1/C(=O)[C@]2(C)C3/C(=C(O)/C=C/C=C/C)C(=O)C4(C)C1[C@]1(C)O[C@@]4(O)[C@@]3(C)O[C@@]12O | inactive |
| N#Cc1ccc(CNc2nc(-c3ccccc3C(F)(F)F)nc3ccccc23)cc1 | inactive |
| Cc1cc(NC(=O)c2ccc(NC(=O)Cc3ccc(Cl)c(Cl)c3)cc2)no1 | inactive |
| COc1ccc(C2Nc3ccccc3C(=O)N2Cc2ccccc2)cc1COc1ccc(NC(C)=O)cc1 (configuration not stated) | inactive |
| COC(=O)c1ccc(O)c2ncc(-c3ccc(C(=O)N4CCNCC4)cc3)cc12 | inactive |
| O=C(O)c1ccc(S(=O)(=O)N[C@H](Cc2ccc(O)cc2)C(=O)O)cc1 | inactive |
| N#Cc1nc(Nc2cccc(Cl)c2)nc(NC2CCCC2)n1 | inactive |
| COc1cc(/C=C2\C(=O)Nc3ccccc32)ccc1O | inactive |
| Cc1ccc2nc3sc(C(=O)Nc4ccncc4)cc3cc2c1 | inactive |
| CCCCN(C)C(=O)Cn1nc(-c2ccc(Cl)cc2)ccc1=O | inactive |
| NC(=O)C1CCN(c2nc(-c3ccccc3N)cs2)CC1 | inactive |
| CN(Cc1ccco1)c1ncnc2ccc(-c3ccoc3)cc12 | inactive |
| COc1cccc(CNc2ccc(S(=O)(=O)Nc3ccc(C)nc3)cc2)c1O | inactive |
| O=C(OCC#CCSc1nnc(-c2cccc3ccccc23)o1)c1ccc(Br)cc1 | inactive |
| O=C(O)c1ccc(-n2cccc2/C=C2\SC(=O)N(Cc3ccc(F)cc3)C2=O)cc1 | inactive |
| NC(=O)C1CCN(c2nc(-c3ccccc3[N+](=O)[O-])cs2)CC1 | inactive |

| SMILES | Potency |
| --- | --- |
| CC(C)Oc1cccc(-c2cnc(N3CCC(C(N)=O)CC3)s2)c1 | inactive |
| CC(C)(C)OC(=O)NCCOCCOCCOCCn1ncc2c1CCCC2NC(=O)c1ccccn1 (configuration not stated) | inactive |
| CNc1sc(-c2cccc3ccccc23)nc1C(=O)OC | inactive |
| Fc1cnc(-c2ccccc2C(F)F)nc1NCC1CCN(c2cnccn2)CC1 | inactive |
| Cc1ccc(-n2c(C)cc(-c3nnc4n3CCCCC4)c2C)cc1 | inactive |
| COc1ccc(OCc2cc(C3Nc4ccccc4C(=O)N3Cc3ccccc3)ccc2OC)cc1 (configuration not stated) | inactive |
| COc1ccc(NC(=O)CN(C)C(=O)c2cc3c(s2)CCC3)cc1 | inactive |
| COc1ccc(C2Nc3ccccc3C(=O)N2Cc2ccccc2OC)cc1COc1ccc(NC(C)=O)cc1 (configuration not stated) | inactive |
| COc1cccc(CN2C(=O)c3ccccc3NC2c2ccc(OC)c(COc3ccc(NC(C)=O)cc3)c2)c1 (configuration not stated) | inactive |
| NCC(=O)Nc1cncc(-c2nn3c(=O)cc(N4CCNCC4)nc3s2)c1 | inactive |
| O=C(O)c1ccc(O)c2ncc(-c3ccc(C(=O)N4CCNCC4)cc3)cc12 | inactive |
| N#Cc1nc(Nc2ccc(F)cc2)nc(NC2CCCC2)n1 | inactive |
| CC(=O)C1CCN(c2ncc(-c3cccc(N(C)C)c3)s2)CC1 | inactive |
| COc1ccc(C2Nc3ccccc3C(=O)N2Cc2ccccn2)cc1COc1ccc(NC(C)=O)cc1 (configuration not stated) | inactive |
| O=C([C@H](Cc1ccc(O[S+](=O)([O-])c2cccnc2)cc1)N[S+](=O)([O-])c1cccc2cnccc12)N1CCN(c2ccccc2)CC1 | inactive |
| OCc1ccc(-c2ccc3ncnc(NCCc4cnc[nH]4)c3c2)o1 | inactive |
| CC(=O)N1CCc2cc(-c3nc(NC(=O)Cc4ccc5c(c4)OCO5)sc3C)ccc21 | inactive |
| COc1ccc(C2Nc3ccccc3C(=O)N2C2CCCC2)cc1COc1ccc(NC(C)=O)cc1 (configuration not stated) | inactive |
| CN(CC(=O)O)c1ncnc2ccc(-c3ccc4c(c3)OCO4)cc12 | inactive |
